This note sets out measurements from ChEMBL document CHEMBL1157539, “Thousands of chemical starting points for antimalarial lead identification” (Nature, 2010).

Structures are written as SMILES.

In one experiment the test system is Plasmodium falciparum. Briefly: GSK_TCMDC: Inhibition of Plasmodium falciparum 3D7 in whole red blood cells, using parasite LDH activity as an index of growth. Test compounds present at 2uM. The experiment is classed as functional.
For orientation: Inhibition means how much of the control response was suppressed. Lower therefore signals little suppression. Compound `N=c1[nH]c2cccc3ccc4cccc1c4c32` returned an Inhibition of 100%.
`CC(C)(C)c1ccc(CN(C[C@@H](O)CNS(=O)(=O)c2cc(Cl)cc(Cl)c2)C(C)(C)C)cc1.Cl`: the Inhibition is reported as 98%.
In the case of `COCCN1CCC(C(=O)NCC(C)(C)c2nc(-c3ccc(Br)c(O)c3)c(-c3ccncc3)[nH]2)CC1.Cl`, the Inhibition is listed as 99%.
As to `CC(C)CNCc1cccc(-c2ccc(CNc3ccc(C(=O)c4ccccc4)cc3)cc2)c1.O=C(O)C(F)(F)F`, the Inhibition is on record as 97%.
In turn, `CCC1CCc2cc(N)cc(-c3nc4c(c(C)nn4CC)c(=O)[nH]3)c2O1` (stereo not given) had an Inhibition of 86%.
Compound `Cl.Oc1cccc(Nc2ccnc3cc(-c4cc5ccccc5o4)ccc23)c1` came in with an Inhibition of 100%.
Compound `COc1cccc2cc(C(=O)N[C@@H](CC(C)C)C(=O)N[C@H](C=NN3CCOC3=O)CC(C)C)oc12` had an Inhibition of 90%.
`Br.CC1(C)NC(N)=NC(=N)N1OCCNCc1ccc(Cl)cc1` displayed an Inhibition of 95%.
`Cl.NC1=NC2(CCCCC2)N(Cc2ccc(Cl)c(Cl)c2)C(N)=N1` showed an Inhibition of 86%.
Regarding `CC(=O)Nc1ccc(OCCN(Cc2ccccc2C(F)(F)F)c2ccc(C#N)c(C(F)(F)F)c2)c(Cl)c1`, the Inhibition turned out to be 98%.
`COCCN1CCC(NCC(C)(C)c2nc(-c3ccc(Cl)c(O)c3)c(-c3ccncc3)[nH]2)CC1.Cl` registered an Inhibition of 100%.
`COc1cccc(C(=O)Nc2nonc2-c2ccc(OC)c(OC)c2)c1` returned an Inhibition of 97%.
On the same count and under the same terms, the figure for `O=C(/C=C/c1ccc(Cl)c(Cl)c1)NCCCCCCN1CCN(C(=O)Nc2ccc(OC(F)F)cc2)CC1` is 91%; for `COc1cc(F)c2ncc(Cl)c(CCN3CCC(NCc4ccc5c(n4)NC(=O)CO5)CC3)c2c1.Cl` it is 89%.
Take `CCCCCCNCc1c(O)ccc2c(CNCCCCCC)c(O)ccc12.Cl`: the Inhibition is listed as 100%.
The compound `C=C(NC(=O)c1cc(C)cc(C)c1)C(=O)OC` came in with an Inhibition of 95%.
In turn, `O=C(Nc1ccc2c(c1)CCC2)N[C@H]1CCN(Cc2ccc(OCCCN3CCCCC3)cc2)C1` registered an Inhibition of 96%.
`COc1ccc(Cn2cncc2CN(CCC(C)C)C(=O)c2ccc(Cl)nc2Cl)cc1.O=C(O)C(F)(F)F`: the Inhibition is given as 87%.
The same measure, in the same setting: the figure for `CN(Cc1cccc(C#N)c1)C1CCN(c2cc(NC(=O)c3cccc(F)c3)ccn2)CC1.O=C(O)C(F)(F)F` is 98%; for `CC(C)(C)c1ccc2[nH]c(-c3ccc(/C=C/C(=O)NC4CCN(Cc5ccccc5)CC4)cc3)nc2c1` it is 100%; for `O=C(Nc1ccc2ccccc2c1)N1CCC(NCc2cccc([N+](=O)[O-])c2)CC1.O=C(O)C(F)(F)F` it is 98%.
In turn, `CN1CCN(c2ccnc3ccc(NC(=O)Nc4ccc(-c5ccncc5)c(C(F)(F)F)c4)cc23)CC1` returned an Inhibition of 99%.
In turn, `O=C(Nc1cccc(-c2ccc(-c3nc4ccccc4[nH]3)cc2)c1)Nc1ccc(F)c(F)c1F` gave an Inhibition of 100%.
Same read-out and setting: the figure for `CCCCC(CCCC)CN1C(=O)C(c2ccccc2)(c2ccccc2)N=C1N.O=CO` is 96%; for `C[C@H](Cc1ccc(OCCCCCCOc2ccc(C[C@@H](C)N[C@H](C)c3ccccc3)cc2)cc1)NC[C@H](O)c1cccc(Cl)c1.Cl` it is 99%; for `COc1ccc2nccc([C@@H](O)CN3CCC(NC(=O)CCC(=O)c4cc(C(C)(C)C)ccc4OC)CC3)c2c1` it is 94%.
Compound `COc1cc(NC(=O)N2CCc3ccc(OCCC4CCCN4C)cc32)cc(C(F)(F)F)c1.O=C(O)C(F)(F)F` (stereo not given) displayed an Inhibition of 100%.
The compound `CC(N)(Cc1ccc(O)cc1)c1nnn[nH]1` (stereo not given) had an Inhibition of 93%.
Still for that read-out and setting: the figure for `COc1ccc2c(NN=Cc3ccccc3F)ccnc2c1` is 98%; for `COc1ccc(CCN(C)CCOc2ccc(NC(=O)c3ccc([N+](=O)[O-])c4c(=O)c5ccccc5[nH]c34)cc2)cc1OC` it is 91%; for `O=C(O)C(F)(F)F.O=S(=O)(NCCN1CCCC1)c1ccc(-c2ccc(CNC3Cc4ccccc4C3)cc2)s1` it is 100%.
The compound `Cc1ccccc1C1CCN(C2CCC(NC(=O)/C=C/c3ccc(F)cc3)CC2)CC1` (stereo not given) showed an Inhibition of 87%.
In the case of `COc1cc2ncnc(Nc3ccc(Br)c(Cl)c3)c2cc1OC.Cl`, the Inhibition amounted to 100%.
Compound `COc1ccc(C(=O)Nc2ccc3oc(-c4ccc(C(F)(F)F)cc4)cc3c2)cc1CCCN(C)C` came in with an Inhibition of 98%.
In the case of `CC(C)COc1ccc(Cl)cc1Cc1nc(-c2nc3ccc(CN(C)C)cc3[nH]2)co1.Cl`, the Inhibition came to 97%.
As for `COC(=O)Cn1c2ccccc2c2c(N)c(C(=O)OC)c(C)nc21`, the Inhibition is 93%.
Compound `c1ccc2cc3c(Nc4ccc(N5CCCCCC5)cc4)ccnc3cc2c1` had an Inhibition of 94%.
On to `CCCCCCCNCc1c(O)ccc2c(CNCCCCCCC)c(O)ccc12.Cl`, for which the Inhibition came to 100%.
`O=C(c1ccc(-c2cnc3[nH]cc(-c4ccc(C(=O)N5CCOCC5)cc4)c3c2)cc1)N1CCOCC1` displayed an Inhibition of 91%.
On the same count and under the same terms, the result for `C#CCCC(=O)Nc1cccc(-c2cccc(-c3nc4cc(C(F)(F)F)ccc4[nH]3)c2)c1` reads 90%.

For the next experiment, the system named is Plasmodium falciparum. Briefly: GSK_TCMDC: Inhibition of Plasmodium falciparum Dd2 in whole red blood cells, using parasite LDH activity as an index of growth. Test compounds present at 2uM. The experiment is classed as functional.
In the case of `N=c1[nH]c2cccc3ccc4cccc1c4c32`, the Inhibition is given as 69%.
Regarding `CC(C)(C)c1ccc(CN(C[C@@H](O)CNS(=O)(=O)c2cc(Cl)cc(Cl)c2)C(C)(C)C)cc1.Cl`, the Inhibition was 94%.
The same measure, in the same setting: the result for `COCCN1CCC(C(=O)NCC(C)(C)c2nc(-c3ccc(Br)c(O)c3)c(-c3ccncc3)[nH]2)CC1.Cl` reads 6%; that for `CC(C)CNCc1cccc(-c2ccc(CNc3ccc(C(=O)c4ccccc4)cc3)cc2)c1.O=C(O)C(F)(F)F`, 0%; that for `CCC1CCc2cc(N)cc(-c3nc4c(c(C)nn4CC)c(=O)[nH]3)c2O1` (stereo not given), 42%.
With `Cl.Oc1cccc(Nc2ccnc3cc(-c4cc5ccccc5o4)ccc23)c1`, the Inhibition worked out at 71%.
On to `COc1cccc2cc(C(=O)N[C@@H](CC(C)C)C(=O)N[C@H](C=NN3CCOC3=O)CC(C)C)oc12`, for which the Inhibition stood at 72%.
The same measure, in the same setting: the figure for `Br.CC1(C)NC(N)=NC(=N)N1OCCNCc1ccc(Cl)cc1` is 0%; for `Cl.NC1=NC2(CCCCC2)N(Cc2ccc(Cl)c(Cl)c2)C(N)=N1` it is 76%; for `CC(=O)Nc1ccc(OCCN(Cc2ccccc2C(F)(F)F)c2ccc(C#N)c(C(F)(F)F)c2)c(Cl)c1` it is 78%.
`COCCN1CCC(NCC(C)(C)c2nc(-c3ccc(Cl)c(O)c3)c(-c3ccncc3)[nH]2)CC1.Cl` displayed an Inhibition of 47%.
The compound `COc1cccc(C(=O)Nc2nonc2-c2ccc(OC)c(OC)c2)c1` showed an Inhibition of 50%.
Regarding `O=C(/C=C/c1ccc(Cl)c(Cl)c1)NCCCCCCN1CCN(C(=O)Nc2ccc(OC(F)F)cc2)CC1`, the Inhibition came to 15%.
`COc1cc(F)c2ncc(Cl)c(CCN3CCC(NCc4ccc5c(n4)NC(=O)CO5)CC3)c2c1.Cl`: the Inhibition stood at 19%.
`CCCCCCNCc1c(O)ccc2c(CNCCCCCC)c(O)ccc12.Cl` showed an Inhibition of 100%.
Compound `C=C(NC(=O)c1cc(C)cc(C)c1)C(=O)OC` showed an Inhibition of 0%.
Compound `O=C(Nc1ccc2c(c1)CCC2)N[C@H]1CCN(Cc2ccc(OCCCN3CCCCC3)cc2)C1` had an Inhibition of 0%.
The compound `COc1ccc(Cn2cncc2CN(CCC(C)C)C(=O)c2ccc(Cl)nc2Cl)cc1.O=C(O)C(F)(F)F` returned an Inhibition of 61%.
For the compound `CN(Cc1cccc(C#N)c1)C1CCN(c2cc(NC(=O)c3cccc(F)c3)ccn2)CC1.O=C(O)C(F)(F)F`, the Inhibition turned out to be 15%.
Turning to `CC(C)(C)c1ccc2[nH]c(-c3ccc(/C=C/C(=O)NC4CCN(Cc5ccccc5)CC4)cc3)nc2c1`, the Inhibition amounted to 96%.
Same read-out and setting: the result for `O=C(Nc1ccc2ccccc2c1)N1CCC(NCc2cccc([N+](=O)[O-])c2)CC1.O=C(O)C(F)(F)F` reads 0%; that for `CN1CCN(c2ccnc3ccc(NC(=O)Nc4ccc(-c5ccncc5)c(C(F)(F)F)c4)cc23)CC1`, 99%; that for `O=C(Nc1cccc(-c2ccc(-c3nc4ccccc4[nH]3)cc2)c1)Nc1ccc(F)c(F)c1F`, 38%.
Take `CCCCC(CCCC)CN1C(=O)C(c2ccccc2)(c2ccccc2)N=C1N.O=CO`: the Inhibition is on record as 96%.
As to `C[C@H](Cc1ccc(OCCCCCCOc2ccc(C[C@@H](C)N[C@H](C)c3ccccc3)cc2)cc1)NC[C@H](O)c1cccc(Cl)c1.Cl`, the Inhibition is listed as 98%.
For `COc1ccc2nccc([C@@H](O)CN3CCC(NC(=O)CCC(=O)c4cc(C(C)(C)C)ccc4OC)CC3)c2c1`, the Inhibition was determined as 51%.
Compound `COc1cc(NC(=O)N2CCc3ccc(OCCC4CCCN4C)cc32)cc(C(F)(F)F)c1.O=C(O)C(F)(F)F` (stereo not given) displayed an Inhibition of 42%.
In turn, `CC(N)(Cc1ccc(O)cc1)c1nnn[nH]1` (stereo not given) displayed an Inhibition of 2%.
`COc1ccc2c(NN=Cc3ccccc3F)ccnc2c1`: the Inhibition came out at 99%.
Same read-out and setting: the figure for `COc1ccc(CCN(C)CCOc2ccc(NC(=O)c3ccc([N+](=O)[O-])c4c(=O)c5ccccc5[nH]c34)cc2)cc1OC` is 25%; for `O=C(O)C(F)(F)F.O=S(=O)(NCCN1CCCC1)c1ccc(-c2ccc(CNC3Cc4ccccc4C3)cc2)s1` it is 97%; for `Cc1ccccc1C1CCN(C2CCC(NC(=O)/C=C/c3ccc(F)cc3)CC2)CC1` (stereo not given) it is 30%.
`COc1cc2ncnc(Nc3ccc(Br)c(Cl)c3)c2cc1OC.Cl` registered an Inhibition of 15%.
The compound `COc1ccc(C(=O)Nc2ccc3oc(-c4ccc(C(F)(F)F)cc4)cc3c2)cc1CCCN(C)C` came in with an Inhibition of 27%.
Still for that read-out and setting: the figure for `CC(C)COc1ccc(Cl)cc1Cc1nc(-c2nc3ccc(CN(C)C)cc3[nH]2)co1.Cl` is 87%.
In the case of `COC(=O)Cn1c2ccccc2c2c(N)c(C(=O)OC)c(C)nc21`, the Inhibition came out at 1%.
As to `c1ccc2cc3c(Nc4ccc(N5CCCCCC5)cc4)ccnc3cc2c1`, the Inhibition was found to be 76%.
On the same count and under the same terms, the result for `CCCCCCCNCc1c(O)ccc2c(CNCCCCCCC)c(O)ccc12.Cl` reads 99%; that for `O=C(c1ccc(-c2cnc3[nH]cc(-c4ccc(C(=O)N5CCOCC5)cc4)c3c2)cc1)N1CCOCC1`, 0%; that for `C#CCCC(=O)Nc1cccc(-c2cccc(-c3nc4cc(C(F)(F)F)ccc4[nH]3)c2)c1`, 45%.
